Experiment [1] concerns Plasmodium falciparum Sir2 (PF13_0152, Sir2A). Description: Plasmodium falciparum Sir2A binding compounds – biochemical, small-molecule microarray, 635 nm fluorescence, primary screen (AID 1098).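 Note: score merges spot fluorescence intensity with its signal-to-noise ratio.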 To be noted: fluorescence 635 nm, higher = more signal.
Experiment [2] in a line: probe aDKK1 binding to arrayed compounds – biochemical, biotinylated probe, 635/667 nm fluorescence, primary screen (AID 1099).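 Note: score merges 667nm spot fluorescence with signal to noise across triplicate slides.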 To be noted: small-molecule microarray, higher = more signal.
A short description of experiment [3]: probe aCHRDL2 binding to arrayed compounds – biochemical, biotinylated probe, 635/667 nm fluorescence, primary screen (AID 1100). The settings on record: small-molecule microarray, higher = more signal.
Experiment [4] is described as follows: change in splice reporter luminescence, either direction, cell-based, HEK293, spliceosome inhibition project, primary screen (AID 1101).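 Note: HEK293 cells carrying a splicing-competent luciferase reporter gene; test concentration not given here.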 The settings on record: HEK293 splicing luciferase reporter, 24 h, higher = more signal, called active from +8 up or from −8 down. (In general: Reporter assays use an easily measured gene product as a stand-in for the process of interest.)

Experiment [5] deals with Fibroblast growth factor 10 (Homo sapiens) (UniProt O15520). Description: compounds binding fibroblast growth factor 10 – biochemical, small-molecule microarray, 635 nm fluorescence, primary screen (AID 1102). The settings on record: FGF10 binding, fluorescence 635 nm, higher = more signal.
Fibroblast growth factor 10 (Homo sapiens), sequence (O15520 whole entry, looked up): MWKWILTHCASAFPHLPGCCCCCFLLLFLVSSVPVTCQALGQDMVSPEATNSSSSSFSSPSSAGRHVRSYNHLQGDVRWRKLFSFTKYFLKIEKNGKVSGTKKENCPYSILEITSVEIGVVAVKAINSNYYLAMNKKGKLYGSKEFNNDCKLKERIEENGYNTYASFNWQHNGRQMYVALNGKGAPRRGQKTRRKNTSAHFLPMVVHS
Experiment [6] concerns glycogen synthase kinase-3 (GSK3A per assay name; protocol says GSK3B). Description: compounds binding glycogen synthase kinase-3 – biochemical, small-molecule microarray, 635 nm fluorescence, GSK3A, primary screen (AID 1103). Note: the record names both GSK3A and GSK3B. To be noted: fluorescence 635 nm, higher = more signal.
The target in experiment [7] is Epidermal growth factor receptor (Homo sapiens) (UniProt P00533). Description: compounds binding epidermal growth factor receptor – biochemical, small-molecule microarray, 635 nm fluorescence, primary screen (AID 1104).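 Note: score merges 667 nm emission intensity with spot signal to noise over triplicate slides.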 The settings on record: EGFR binding, higher = more signal.
Epidermal growth factor receptor (Homo sapiens), sequence (P00533 whole entry, looked up): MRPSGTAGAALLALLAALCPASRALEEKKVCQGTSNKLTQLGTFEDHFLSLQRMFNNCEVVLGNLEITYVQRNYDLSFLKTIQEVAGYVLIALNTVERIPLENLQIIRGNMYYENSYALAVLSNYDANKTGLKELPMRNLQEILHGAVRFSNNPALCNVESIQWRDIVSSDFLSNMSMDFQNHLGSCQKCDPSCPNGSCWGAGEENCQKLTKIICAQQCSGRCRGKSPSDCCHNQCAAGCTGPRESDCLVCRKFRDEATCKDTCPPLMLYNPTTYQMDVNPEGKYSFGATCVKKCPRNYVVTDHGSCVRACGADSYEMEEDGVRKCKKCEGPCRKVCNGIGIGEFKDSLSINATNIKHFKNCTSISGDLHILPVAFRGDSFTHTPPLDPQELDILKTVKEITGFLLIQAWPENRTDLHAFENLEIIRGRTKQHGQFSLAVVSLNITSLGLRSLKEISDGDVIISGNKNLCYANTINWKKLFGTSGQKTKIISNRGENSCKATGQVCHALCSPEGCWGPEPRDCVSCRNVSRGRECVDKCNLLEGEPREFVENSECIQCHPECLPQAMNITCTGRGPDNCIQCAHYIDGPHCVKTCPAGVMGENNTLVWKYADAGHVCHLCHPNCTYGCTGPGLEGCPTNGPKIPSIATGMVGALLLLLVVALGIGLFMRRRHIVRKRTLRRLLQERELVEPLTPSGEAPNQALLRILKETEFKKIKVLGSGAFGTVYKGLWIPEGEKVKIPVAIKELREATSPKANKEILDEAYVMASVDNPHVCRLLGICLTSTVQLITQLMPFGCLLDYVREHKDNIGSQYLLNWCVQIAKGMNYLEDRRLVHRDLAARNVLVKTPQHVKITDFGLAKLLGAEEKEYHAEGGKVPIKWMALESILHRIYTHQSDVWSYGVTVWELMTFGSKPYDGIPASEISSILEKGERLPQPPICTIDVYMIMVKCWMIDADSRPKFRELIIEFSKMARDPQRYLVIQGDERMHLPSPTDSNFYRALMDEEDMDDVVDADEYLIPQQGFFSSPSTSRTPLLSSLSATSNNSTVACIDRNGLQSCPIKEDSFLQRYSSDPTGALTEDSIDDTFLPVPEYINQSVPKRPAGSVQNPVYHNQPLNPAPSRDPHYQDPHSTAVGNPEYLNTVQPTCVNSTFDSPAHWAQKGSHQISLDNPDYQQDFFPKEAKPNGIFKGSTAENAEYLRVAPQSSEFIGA
Experiment [8] concerns the target Follistatin-related protein 3 (Homo sapiens) (UniProt O95633). Description: compounds binding follistatin-related protein 3 – biochemical, small-molecule microarray, 635 nm fluorescence, primary screen (AID 1105).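 Note: score merges emission near 667 nm and signal to noise per printed spot across three slides.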 To be noted: FSTL3 binding, higher = more signal.
In experiment [9] the target is Dickkopf-related protein 1 (Homo sapiens) (UniProt O94907). Description: small molecules binding DKK1 protein – biochemical, small-molecule microarray, 635 nm fluorescence scan, primary screen (AID 1106).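 Note: score merges emission near 667 nm with signal to noise over three replicate slides.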 The settings on record: higher = more signal.
Dickkopf-related protein 1 (Homo sapiens), sequence (O94907 whole entry, looked up): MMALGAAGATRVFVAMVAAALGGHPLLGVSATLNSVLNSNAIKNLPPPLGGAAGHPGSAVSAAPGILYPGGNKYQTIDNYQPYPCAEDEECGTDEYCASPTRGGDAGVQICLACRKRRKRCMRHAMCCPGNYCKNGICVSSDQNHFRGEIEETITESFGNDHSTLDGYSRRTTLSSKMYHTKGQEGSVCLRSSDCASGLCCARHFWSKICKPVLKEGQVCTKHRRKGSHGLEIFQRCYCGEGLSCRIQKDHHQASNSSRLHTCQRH
Experiment [10] has as its system Inhibin beta A chain (activin A). Description: small molecules binding activin A – biochemical, small-molecule microarray, 635 nm fluorescence scan, primary screen (AID 1107).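 Note: mouse activin A protein probed at 4.33 µg/mL on printed slides; score merges bound-protein fluorescence near 667 nm with spot signal-to-noise.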 The settings on record: INHBA, higher = more signal.
Experiment [11] has as its system Human papillomavirus type 1a protein E7 (residues 44-93). The experiment is described as follows: small molecules binding HPV E7 44-93 – biochemical, small-molecule microarray, residues 44-93, 635 nm fluorescence, primary screen (AID 1108).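 Note: E7 fragment applied at 1 µg/mL in TBST for 1 h at 4 C; score combines spot fluorescence with its signal to noise ratio.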 The settings on record: fluorescence 635 nm, higher = more signal.
Experiment [12] is described as follows: hepatitis C replication reporter changes, two-sided – Huh7 cells, luciferase reporter, HCV replication inhibitor project, primary screen (AID 1109).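 Note: huh7 hepatoma cells harbouring a luciferase neomycin HCV replicon reporter; luciferase luminescence as measure of HCV replicon replication; test concentration not given here.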 The settings on record: Huh7 HCV replicon luciferase reporter, 48 h; higher = more signal.
Experiment [13] deals with Left-right determination factor 2 (Homo sapiens) (UniProt O00292). Description: small molecules binding LEFTY2 protein – biochemical, small-molecule microarray, 635 nm fluorescence scan, primary screen (AID 1110). To be noted: higher = more signal.
Left-right determination factor 2 (Homo sapiens), sequence (O00292 whole entry, looked up): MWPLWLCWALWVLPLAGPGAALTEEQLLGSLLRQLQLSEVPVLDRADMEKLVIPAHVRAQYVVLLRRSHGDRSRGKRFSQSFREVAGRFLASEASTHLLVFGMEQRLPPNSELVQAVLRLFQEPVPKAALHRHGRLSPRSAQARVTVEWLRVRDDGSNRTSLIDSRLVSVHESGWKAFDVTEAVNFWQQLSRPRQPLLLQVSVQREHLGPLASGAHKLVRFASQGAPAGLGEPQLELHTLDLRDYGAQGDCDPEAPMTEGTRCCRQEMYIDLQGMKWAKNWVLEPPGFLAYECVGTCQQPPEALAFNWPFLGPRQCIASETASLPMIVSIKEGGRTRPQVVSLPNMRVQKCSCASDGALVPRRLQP
The target in experiment [14] is Calmodulin-1 (Homo sapiens) (UniProt P0DP23). Description: small molecules binding calmodulin-1 with EGTA – biochemical, small-molecule microarray, Cy5-labelled CALM1, profiling panel (AID 1111).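 Note: labelled calmodulin applied in Tris saline Tween buffer holding calcium plus EGTA and DTT.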 To be noted: Cy5-CALM1 binding fluorescence, higher = more signal.
Experiment [15] shares this target. Description: small molecules binding Ca-loaded calmodulin-1 – biochemical, small-molecule microarray, Cy5-labelled CALM1, plus calcium, artefact control for SMM control-protein annotation, profiling panel (AID 1112).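 Note: score merges spot fluorescence with signal to noise from triplicate slides.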 To be noted: Cy5-CALM1 binding fluorescence, higher = more signal.
Experiment [16] is described as follows: probe aWnt5a binding to arrayed compounds – biochemical, biotinylated probe, 635/667 nm fluorescence, primary screen (AID 1113).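 Note: score merges 667 nm fluorescence intensity with signal-to-noise per printed feature.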 The settings on record: small-molecule microarray, higher = more signal.
A short description of experiment [17]: probe aShh binding to arrayed compounds – biochemical, biotinylated probe, 635/667 nm fluorescence, primary screen (AID 1114).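 Note: probe is biotin-labelled aShh protein from a stem cell growth factor screen; measures binding of labelled protein to compounds printed on the slide; score merges feature fluorescence at 667 nm with signal-to-noise.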 The settings on record: small-molecule microarray, higher = more signal.
The nature of experiment [18]: probe aNog binding to arrayed compounds – biochemical, biotinylated probe, 635/667 nm fluorescence, primary screen (AID 1115).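 Note: probe is biotinylated aNog protein used at 0.15 µg/mL for 1 h at 4 C; z-score combines 667 nm fluorescence of each spot with its signal to noise.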 The settings on record: small-molecule microarray, higher = more signal.
The target of experiment [19] is Torsin-1A-interacting protein 1 (Homo sapiens) (UniProt Q5JTV8). Description: compound microarray binding of lysate hLAP1 – cell lysate, small-molecule microarray, COS7 lysate, 635/667 nm fluorescence, primary screen (AID 1116). The settings on record: 635 nm fluorescence, higher = more signal.
Torsin-1A-interacting protein 1 (Homo sapiens), sequence (Q5JTV8 whole entry, looked up): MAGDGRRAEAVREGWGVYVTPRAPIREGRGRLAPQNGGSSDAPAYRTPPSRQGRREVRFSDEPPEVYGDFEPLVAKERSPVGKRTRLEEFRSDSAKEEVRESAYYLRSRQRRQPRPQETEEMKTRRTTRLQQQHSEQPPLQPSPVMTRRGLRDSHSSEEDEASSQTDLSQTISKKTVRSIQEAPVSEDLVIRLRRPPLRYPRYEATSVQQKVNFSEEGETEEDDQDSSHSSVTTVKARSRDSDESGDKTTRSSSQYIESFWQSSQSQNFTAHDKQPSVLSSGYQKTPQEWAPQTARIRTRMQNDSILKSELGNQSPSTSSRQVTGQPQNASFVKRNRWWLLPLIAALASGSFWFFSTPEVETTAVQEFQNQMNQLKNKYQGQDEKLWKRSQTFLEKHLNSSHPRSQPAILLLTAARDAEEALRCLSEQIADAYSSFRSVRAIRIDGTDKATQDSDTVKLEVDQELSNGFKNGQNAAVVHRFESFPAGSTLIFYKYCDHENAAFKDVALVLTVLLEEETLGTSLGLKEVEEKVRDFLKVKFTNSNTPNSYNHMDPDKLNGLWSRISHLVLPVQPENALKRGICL
Experiment [20] deals with Alpha-bungarotoxin (Bungarus multicinctus) (UniProt P60615). The experiment is described as follows: compounds binding labelled alpha-BTX control protein – biochemical, small-molecule microarray, Alexa647 label, 635/667 nm fluorescence, artefact control for SMM control protein annotation, profiling panel (AID 1117). To be noted: alpha-BTX-A647 binding fluorescence, higher = more signal.
Alpha-bungarotoxin (Bungarus multicinctus), sequence (P60615 whole entry, looked up): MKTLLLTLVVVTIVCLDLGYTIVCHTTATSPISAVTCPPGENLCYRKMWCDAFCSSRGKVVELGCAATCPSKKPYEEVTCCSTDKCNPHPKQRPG

Activity calls are given as the source filed them.

Follistatin-related protein 3 (Homo sapiens), sequence (O95633 whole entry, looked up): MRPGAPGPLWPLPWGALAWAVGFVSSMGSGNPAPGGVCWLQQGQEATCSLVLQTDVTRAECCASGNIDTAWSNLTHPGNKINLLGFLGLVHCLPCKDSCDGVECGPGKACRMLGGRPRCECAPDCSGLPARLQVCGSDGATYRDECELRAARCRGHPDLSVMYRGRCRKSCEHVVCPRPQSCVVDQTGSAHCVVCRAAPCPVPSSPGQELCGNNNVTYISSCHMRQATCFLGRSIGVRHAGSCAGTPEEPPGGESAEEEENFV

In the case of `CC(C)NC(=O)[C@@H]1c2ccccc2C(=O)N(Cc2ccccc2)[C@H]1c1ccc(CO)cc1`, the composite z-score in experiment [1] was 1.62; in [2], 0.652; in [3] it was 1.11; in experiment [5] it was 0.462; in experiment [6], 0.263; in experiment [7], -1.41. The composite z-score in experiment [8] was -0.942; in experiment [9], -1.05; in experiment [10], -0.212; in [11] it was -1.8; in experiment [13], -1.06; in [14], -0.472. Besides, the composite z-score in experiment [15] is 0.477; in experiment [16], 0.115; in experiment [17], -0.214; in experiment [18], -0.647; in experiment [19], 1.57; in experiment [20], 0.181. The z-score in [4] was 0.00875 (inactive); in experiment [12], -0.777.
As for `CN1CCC(CCCO)=CC1c1ccc(CN2CCCC2)cc1` (stereo not given), the composite z-score was 0.988 in experiment [1]; 0.331 in experiment [2]; 0.756 in [3]; 1.3 in experiment [5]; 1.3 in [6]; 1.64 in experiment [7]. Further, the composite z-score was 1.48 in [8]; 1.74 in experiment [9]; 1.86 in experiment [10]; 1.25 in [11]; 1.3 in experiment [13]; -0.561 in experiment [14]. In addition, the composite z-score in experiment [15] was -0.938; in experiment [16] it was 0.0215; in experiment [17], 0.441; in [18] it was 0.215; in experiment [19], 1.49; in experiment [20] it was 1.34. The z-score in experiment [4] is 0.873 (inactive); in experiment [12], -1.94.
As for `COc1ccccc1CN1C(=O)c2ccccc2[C@@H](C(=O)NCCN2CCOCC2)[C@@H]1c1ccc(CO)cc1`, the composite z-score in experiment [1] is 1.5; in experiment [2], -0.0936; in experiment [3], 0.658; in [5], -0.264; in experiment [6], 0.342; in experiment [7], -0.502. The composite z-score in experiment [8] was -0.334; in [9], -0.0485; in experiment [10], 0.52; in experiment [11] it was 0.623; in experiment [13] it was -0.725; in experiment [14], -0.652. Moreover, the composite z-score in experiment [15] is 0.0041; in experiment [16], -0.185; in experiment [17], 0.123; in [18], -0.232; in [19], 1.01; in experiment [20], -0.737. The z-score is -0.468 (inactive) in experiment [4] and -1.64 in experiment [12].
For `[N-]=[N+]=NCc1ccccc1[C@@H]1OC(c2ccc(OCCCO)cc2)=N[C@]1(Cc1ccccc1N=[N+]=[N-])C(=O)NCc1ccccc1`, the composite z-score in experiment [1] stood at 0.919; in experiment [2] it was 0.0108; in experiment [3], 0.316; in [5] it was 0.691; in experiment [6] it was 1.25; in [7], 0.351. Besides, the composite z-score was 0.667 in experiment [8]; 0.0688 in experiment [9]; 1.28 in [10]; 1.33 in [11]; 0.374 in [13]; 1.34 in experiment [14]. Besides, the composite z-score in experiment [15] is 0.12; in [16] it was -0.138; in experiment [17], -0.221; in experiment [18] it was -0.447; in experiment [19], 1.4; in experiment [20], 0.158. Also, the z-score in experiment [4] was -0.856 (inactive); in [12], -1.64.
For `COCCOC(=O)N1C(=O)[C@@]2(c3ccccc31)[C@H](c1ccc(O)cc1)N1[C@H](c3ccccc3)[C@H](c3ccccc3)OC(=O)[C@H]1[C@@H]2C(=O)N1CCc2cc(OC)c(OC)cc2C1`, the composite z-score in [1] was determined as 1.25; in [2] it was 0.203; in [3], 0.404; in experiment [5], 1.36; in [6] it was 0.92; in experiment [7] it was 0.869. Besides, the composite z-score in experiment [8] was 1.03; in experiment [9] it was 0.84; in experiment [10], 0.451; in [11] it was 0.607; in [13], 1.01; in [14], 0.889. In addition, the composite z-score in experiment [15] was 0.579; in [16], -0.0819; in experiment [17], -0.214; in experiment [18], -0.533; in experiment [19], 0.811; in experiment [20] it was 0.789. Besides, the z-score in experiment [4] is -0.832 (inactive); in experiment [12], -1.47.
As to `CC(=CC1CCCCC1)[C@@H](NC(=O)c1ccc(C(F)(F)F)cc1)c1ccc(-c2ccccc2)cc1`, the composite z-score in experiment [1] is -0.0411; in experiment [2] it was 0.41; in experiment [3], 0.848; in experiment [5], -0.394; in [6], -0.988; in experiment [7], -0.365. Also, the composite z-score in experiment [8] is 0.138; in experiment [9] it was -0.0349; in experiment [10] it was 1.03; in experiment [11], -0.778; in experiment [13] it was -0.886; in [14] it was 0.605. The composite z-score is 0.636 in experiment [15]; -0.0735 in [16]; 0.151 in experiment [17]; 0.506 in [18]; -0.204 in experiment [19]; 0.48 in experiment [20]. Moreover, the z-score is -0.423 (inactive) in [4] and -1.04 in experiment [12].
In the case of `N[C@@H](Cc1ccccc1)Cn1cc(-c2ccccc2)nn1`, the composite z-score is -0.334 in [1]; 0.552 in [2]; 0.932 in experiment [3]; -0.232 in [5]; -0.595 in experiment [6]; 0.0157 in [7]. The composite z-score in experiment [8] is 0.0589; in experiment [9] it was -0.328; in experiment [10] it was 0.458; in experiment [11] it was 0.18; in experiment [13], -0.339; in experiment [14], -0.197. Moreover, the composite z-score is -0.574 in experiment [15]; -0.027 in experiment [16]; -0.206 in experiment [17]; -0.329 in [18]; 0.119 in [19]; 0.588 in experiment [20]. Moreover, the z-score in experiment [4] is -1.38 (inactive); in experiment [12], -0.65.
In the case of `Cc1ccc([C@H]2C(C(=O)O)=C[C@@H](C)N2S(=O)(=O)c2ccc(C)cc2)cc1`, the composite z-score in experiment [1] was 1.23; in [2], 0.353; in [3], 0.841; in experiment [5], -0.564; in [6] it was -0.107; in experiment [7], -0.19. Further, the composite z-score in [8] is -0.525; in experiment [9], -1.13; in [10], 1.02; in [11], 0.801; in experiment [13] it was -0.942; in [14], 1. For the same compound, the composite z-score is 0.0248 in experiment [15]; -0.0478 in experiment [16]; 0.0062 in [17]; -0.0827 in [18]; 0.917 in [19]; 1.57 in experiment [20]. The results for the z-score in experiment [4] and in [12] were 0.709 (inactive) and 0.537, respectively.
As to `CCOc1cc(C(O)C2C=CC3C(=O)N(c4ccccc4)C(=O)C3N2Nc2ccc([N+](=O)[O-])cc2)ccc1O` (stereo not given), the composite z-score in experiment [1] is 1.33; in [2] it was -0.0703; in experiment [3] it was -0.129; in experiment [5], 0.575; in experiment [6], 0.757; in experiment [7], 0.317. Besides, the composite z-score in [8] is 0.429; in [9], 0.0577; in [10], 0.199; in experiment [11], 0.532; in experiment [13] it was 0.173; in experiment [14], -0.085. Moreover, the composite z-score in experiment [15] was -0.255; in experiment [16], -0.0165; in experiment [17] it was -0.0849; in experiment [18], -0.489; in experiment [19], 0.0762; in [20], 0.0502. Further, the z-score is -0.214 (inactive) in experiment [4] and -0.31 in experiment [12].

These data come from PubChem BioAssay.
